Experimental data as given in PubChem BioAssay (EPA / NIEHS).
Results filed as inconclusive are left out. Activity calls are given as the source filed them. Rule for the calls: active = hit-call score of the fitted dose curve at least 0.9, where 1 is the maximum; inconclusive = response in the unintended direction; inactive = score below 0.9.

Experiment: ATG_XTT_Cytotoxicity: Cytotoxicity Assessment in the Attagene TRANS-FACTORIAL HepG2 Assay (AID 2283584)
Method in brief: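 24 h chemical exposure of reporter-transfected HepG2; XTT signal loss vs DMSO indicates cytotoxicity.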

Structure (SMILES) | outcome
CCOC(=O)OC(=O)OCC | inactive
CC1(C)CC(O)CC(C)(C)N1[O] | inactive
CC(C)=NNC(N)=S | inactive
CCOC(=O)CC(=O)c1ccccc1 | inactive
CC1CCC(=O)C1=O (stereo not given) | inactive
CCCCCCCO | inactive
CC/C=C\C/C=C\C/C=C\CCCCCCCC(=O)OC | inactive
Nc1ccc(Cl)c(N)c1 | inactive
C=CCOC(=O)c1ccc(C(=O)OCC=C)c(C(=O)OCC=C)c1 | inactive
COc1cc(O)c(C(=O)c2ccccc2)cc1S(=O)(=O)O | inactive
CC(C)C(=O)OCCc1ccccc1 | inactive
CC(C)c1ccc2ncccc2c1 | inactive
Cc1c(O)cccc1O | inactive
C=CC(=O)NC(C)(C)C | inactive
CC(C)(CO)C(O)C(=O)NCCCO (stereo not given) | inactive
CC(c1cc(C(C)(C)C)cc(C(C)(C)C)c1O)c1cc(C(C)(C)C)cc(C(C)(C)C)c1O | inactive
CC(=O)CCC1=C(C)CCCC1(C)C | inactive
O=C(O)CCC(=O)O | inactive

Structure (SMILES) | outcome
Cc1c[nH]c(=O)[nH]c1=O | inactive
Cn1cccc1 | inactive
Cc1c(Cl)cccc1Cl | inactive
Cc1ccc2c(c1)CCCN2 | inactive
CCNc1nc(NC(C)(C)C)nc(OC)n1 | inactive
CCc1cccc(CC)c1 | inactive
CCCCCC1=CCCC1=O | inactive
C=CC(=O)NCOCCCC | inactive
CCOB(OCC)OCC | inactive
CCCCCCCCCCCCCc1ccccc1 | inactive
CC1(C)C(=O)N(CO)C(=O)N1CO | inactive
CCN(CC)c1cccc(C)c1 | inactive
C1CCSC1 | inactive
CCC(C)C(=O)OC (stereo not given) | inactive
CC=C(C)C(C)=O | inactive
C=CCCCCCCCCOC(C)=O | inactive
COC(=O)C=Cc1ccccc1 | inactive
